Screening data as filed in PubChem BioAssay.
The full list was thinned out, with hits kept by preference.
FBPA Giardia inh = qHTS Assay for Inhibitors of Fructose-1,6-bisphosphate Aldolase from Giardia Lamblia | 290,000 compounds, 0.71% hits | A8B2U2 | purified Giardia FBPA | AID 2451, 2010 | Potency, µM (doses to about 59.6 µM), without a hit: at the highest dose activity, negative = inhibition, usual class: inhibitors; further: potency means the concentration at half of the fitted maximal effect; on the % scale 0 is the no-effect control and ±100 the full control effect; nearly all actives have a fitted effect of over 55% in size
Target sequence (A8B2U2 whole entry, looked up): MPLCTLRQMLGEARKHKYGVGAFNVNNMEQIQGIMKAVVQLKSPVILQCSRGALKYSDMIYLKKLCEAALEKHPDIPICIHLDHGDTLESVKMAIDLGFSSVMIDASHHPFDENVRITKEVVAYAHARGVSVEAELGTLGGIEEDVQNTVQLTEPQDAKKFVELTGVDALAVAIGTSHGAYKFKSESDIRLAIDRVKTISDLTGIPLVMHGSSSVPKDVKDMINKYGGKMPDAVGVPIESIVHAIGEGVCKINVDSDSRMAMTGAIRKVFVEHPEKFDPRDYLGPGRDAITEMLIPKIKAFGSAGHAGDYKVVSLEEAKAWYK
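40 nM FBPA preincubated 10 min at RT with compound (up to 57.5 uM final), then substrate plus GAPDH/TPI/NAD/arsenate coupling and diaphorase/resazurin added. Fluorescence read after 20 min at RT, 525/598 nm.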
Sm TGR block = qHTS Assay for the Inhibitors of Schistosoma Mansoni Peroxiredoxins | Schistosoma mansoni thioredoxin glutathione reductase (TGR), Q962Y6 | purified TGR, DTNB reduction, TNB absorbance 405 nm | Potency, µM (titrated, usually from 114 µM), inactives show at the highest dose activity change, negative = inhibition, actives largely listed as inhibitors | 360,000 compounds, 3% hits | AID 485364, 2010; further: potency means the concentration at half of the fitted maximal effect; on the % scale 0 is the no-effect control and ±100 the full control effect; nearly all actives have a fitted effect of over 60% in size
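TGR 20 nM + NADPH 100 uM (dispensed conc.), cpd preinc 15 min RT; start with NADPH (500 uM addition) then DTNB (15 mM addition). Kinetic TNB absorbance, 405 nm filter. Four-parameter Hill fit across titration.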
Tb PYK inh = qHTS of Trypanosoma Brucei Inhibitors. Potency, µM (top dose mostly 76.8 µM), for the others: top-dose activity, negative = inhibition, actives largely listed as inhibitors. 410,000 compounds, 0.12% hits. AID 624173, 2012. TbPYK enzyme, Kinase-Glo Plus ATP luminescence, 45 min; further: potency means the concentration at half of the fitted maximal effect; on the % scale 0 is the no-effect control and ±100 the full control effect; nearly all actives have a fitted effect of over 50% in size
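Luminescence from Kinase-Glo Plus, added after a 45-minute room-temperature reaction, served as the end-point read-out. The enzyme and substrate were preincubated with compound before ADP (130 uM final) initiated turnover. Concentration-effect curves came from normalized qHTS data.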
CHX counter = Cycloheximide Counterscreen for Small Molecule Inhibitors of Shiga Toxin | cell reporter, cycloheximide protein synthesis inhibition counterscreen | max response, % | 300,000 compounds, 12% hits; in the data active means max response mostly above about 13%, no sharp cut-off; inactive means mostly below about 14%; further: read at 38.3 µM for the half of the compounds with a filed dose; 0% is about no effect
Shiga inhibitor = A qHTS for Small Molecule Inhibitors of Shiga Toxin | Vero cells, Shiga toxin protein synthesis inhibition reporter | inhibition, % at 38.7 µM | 290,000 compounds, 9.2% hits | AID 2315, 2010; in the data active means inhibition mostly above about 28%, no sharp cut-off; inactive means mostly below about 43%; further: 0% is about no effect
LmPK inh = qHTS Assay for Inhibitors of Leishmania Mexicana Pyruvate Kinase (LmPK); Q27686; purified LmPK, Kinase-Glo ATP luminescence, 1 h; Potency, µM (titrated, usually from 57.5 µM), for the others: at the highest dose activity change, negative = inhibition, hits mostly inhibitors; 290,000 compounds, 0.37% hits; AID 1721, 2009; further: potency means the concentration at half of the fitted maximal effect; on the % scale 0 is the no-effect control and ±100 the full control effect
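Purified LmPK (0.1 nM) with 0.5 mM PEP and 0.1 mM ADP in imidazole buffer pH 7.2 with MgCl2/KCl, 1 h at room temperature. ATP formed was read by luciferase luminescence and normalized to no-enzyme and uninhibited controls.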
* = called active by the depositor; [ ] = remark or other dose. Unless noted, the call rests on the fitted dose curve; in most records, active means well fitted curve in the direction sought with a large enough effect; inconclusive means small, poorly fitted or top-dose-only effect, or another doubt; inactive means no such curve, though single readings can be large; an effect the other way counts as inactive or inconclusive.

How did CC1CCCN(C(=O)c2ccc3ncsc3c2)C1 (stereo not drawn) do in these assays?
Sm TGR block: -4%; Tb PYK inh: -1%

How did O=C(N/N=C\C=C\c1ccc(Br)cc1)c1ccc2c(c1)OCO2 do in these assays?
FBPA Giardia inh: 10%; Sm TGR block: -2%; Tb PYK inh: -5%; CHX counter: 9.9*; Shiga inhibitor: 23*; LmPK inh: 3%

What do the screens show for `O=C(N/N=C/c1sc(=O)n(-c2ccccc2)c1Cl)c1ccncc1`?
FBPA Giardia inh: -4%; Sm TGR block: inconclusive; Tb PYK inh: -7%; CHX counter: 20*; Shiga inhibitor: 67*; LmPK inh: 2%

Results for Cc1ccc(-c2cnc3c(c2)C(=O)N([C@H](C)CO)C[C@H](C)[C@@H](CN(C)Cc2ccccc2F)O3)cc1 ?
Tb PYK inh: 3%

How did C[C@H](Cn1cnc2c(N)ncnc21)OCP(=O)(O)O do in these assays?
Tb PYK inh: 2%

Results for C/C(=N\NC(=O)c1c(Br)c(C)nn1C)c1cccc(NC(=O)c2ccccc2C)c1 ?
FBPA Giardia inh: 0%; Sm TGR block: 1%; Tb PYK inh: 9%; CHX counter: -3; Shiga inhibitor: 60; LmPK inh: 0%

Results for CCc1ccccc1NC(=O)CCS(=O)(=O)c1ccc(OC)cc1 ?
FBPA Giardia inh: -8%; Sm TGR block: 14µM*; Tb PYK inh: -12%; CHX counter: -4; Shiga inhibitor: -7; LmPK inh: 8%

How did CC(=O)Nc1ccc(-c2ccnc3c2CC(C)(C(=O)NCc2ccc(F)c(F)c2)O3)cc1 (stereo not drawn) do in these assays?
Tb PYK inh: 6%

Results for O=C(c1ccc(-c2ccccc2)cc1)N1CCN(c2nc3ccccc3o2)CC1 ?
FBPA Giardia inh: 2%; Sm TGR block: 6%; Tb PYK inh: -15%; CHX counter: 15*; Shiga inhibitor: 13; LmPK inh: 6%

What do the screens show for `O=C(/C=C/c1ccc(OC(F)F)cc1)OCC(=O)N1CCN(C(=O)c2ccco2)CC1`?
FBPA Giardia inh: 0%; Sm TGR block: -6%; Tb PYK inh: 2%; CHX counter: -1; Shiga inhibitor: -11; LmPK inh: -3%

How did C/C(=N/Nc1nc(C)cc(-c2ccccc2)n1)c1ccco1 do in these assays?
FBPA Giardia inh: -3%; Sm TGR block: -2%; Tb PYK inh: 1%; CHX counter: 21*; Shiga inhibitor: 56; LmPK inh: -1%

How did Cc1ccc(OCc2cc(C(=O)NCCc3cccnc3)no2)cc1C do in these assays?
Sm TGR block: inconclusive; Tb PYK inh: -4%; CHX counter: 36*; Shiga inhibitor: 51*; LmPK inh: 1%

What do the screens show for `COc1ccc(C(=O)CNc2ccccc2Br)cc1`?
FBPA Giardia inh: 5%; Sm TGR block: -6%; Tb PYK inh: 10%; CHX counter: 41*; Shiga inhibitor: 74*; LmPK inh: -2%

How did COC(=O)c1nc2ccc(N3CCOCC3)cc2c(C)c1C(=O)OC do in these assays?
FBPA Giardia inh: 7.9µM*; Sm TGR block: 8%; Tb PYK inh: -3%; CHX counter: 22; Shiga inhibitor: 57*; LmPK inh: 2%

What do the screens show for `O=C(c1cc(-c2cccnc2)nc2ccccc12)N1CCN(S(=O)(=O)c2ccc(Cl)s2)CC1`?
Tb PYK inh: -5%

What do the screens show for `Cc1ccc(NC(=O)c2ocnc2C)cc1Cl`?
FBPA Giardia inh: -1%; Sm TGR block: 12%; Tb PYK inh: -13%; CHX counter: 52*; Shiga inhibitor: 70*; LmPK inh: -21%

Results for Cc1ccc(N2CC(C(=O)OCc3ccc([N+](=O)[O-])cc3)CC2=O)cc1 (stereo not drawn) ?
FBPA Giardia inh: 3%; Sm TGR block: 5%; Tb PYK inh: 8%; CHX counter: 5; Shiga inhibitor: 6; LmPK inh: 12%

Results for Fc1ccc(Nc2nc(-c3ccncc3)cs2)cc1 ?
FBPA Giardia inh: 1%; Sm TGR block: -4%; Tb PYK inh: 0%; CHX counter: 39*; Shiga inhibitor: 80*; LmPK inh: 0%

What do the screens show for `COCCN1C(=O)COc2ccccc2C1C(=O)NCc1ccccc1` (stereo not drawn)?
Tb PYK inh: -1%

Results for COc1cccc(/C=N/c2oc(-c3ccccc3)cc2C#N)c1O ?
FBPA Giardia inh: -4%; Sm TGR block: inconclusive; Tb PYK inh: -3%; CHX counter: 24*; Shiga inhibitor: 0; LmPK inh: -17%

What do the screens show for `CC(=O)c1c(C)[nH]c(C(=O)Nc2cccnc2)c1C`?
FBPA Giardia inh: 0%; Sm TGR block: -35%; Tb PYK inh: -6%; CHX counter: 2; Shiga inhibitor: -24; LmPK inh: -1%

How did COc1ccc(CCn2c(=O)c3cccnc3n(CC(=O)Nc3c(C)cccc3C)c2=O)cc1OC do in these assays?
Sm TGR block: 3%; Tb PYK inh: 11%

Results for CCOc1ccc(/C=C/C(=O)c2c(O)cc(C)oc2=O)cc1 ?
FBPA Giardia inh: -2%; Sm TGR block: -18%; Tb PYK inh: -15%; CHX counter: 42*; Shiga inhibitor: 57*; LmPK inh: inconclusive

Results for CC(C)(C)NC(=O)CSc1nnc(-c2c[nH]c3ccccc23)o1 ?
FBPA Giardia inh: -9%; Sm TGR block: inconclusive; Tb PYK inh: -8%; CHX counter: 28*; Shiga inhibitor: 65*; LmPK inh: 5%

How did CSc1ccccc1-c1nnc(-c2ccc(Cl)cc2Cl)o1 do in these assays?
FBPA Giardia inh: 2%; Sm TGR block: -4%; Tb PYK inh: 1%; CHX counter: 24; Shiga inhibitor: 30; LmPK inh: -2%

How did O=C(Nc1cc(N2CCCCC2)ncn1)c1ccccc1 do in these assays?
FBPA Giardia inh: 1%; Sm TGR block: 18%; Tb PYK inh: 1%; CHX counter: 29*; Shiga inhibitor: 54*; LmPK inh: 2%

What do the screens show for `O=C(Nc1ccccc1)O/N=C/c1ccccc1Cl`?
FBPA Giardia inh: -3%; Sm TGR block: 1%; Tb PYK inh: 5%; CHX counter: 54*; Shiga inhibitor: 64*; LmPK inh: -1%

Results for CCOc1ccc(-c2cc(C(=O)Oc3ccc(C#N)cc3)no2)cc1 ?
Sm TGR block: -1%; Tb PYK inh: 0%
